MT1-MMP txn act: MT1-MMP promoter transcription activation; HT1080 MT1-MMP promoter luciferase reporter, luminescence, overnight; active compounds read high; activation factor at 10 µM; hit rate 0.16% among 86,000; AID 750;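 active = activation factor of at least 2 for MT1-MMP transcription at 10 µM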
ERa SRC1 pot: enhances coactivator binding to human estrogen receptor alpha | P03372 | coactivator binding (% of control), % at 25.6 µM | TR-FRET ERalpha-LBD/SRC-Cy5 coactivator binding, 2 h; 100 = basal binding, no effect | hit rate 1.3% among 86,000; in the data active = activity above about 200%;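 also: binding measured in presence of low estradiol as agonist stimulus; 0% = peptide alone without receptor and 100% = receptor with peptide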
Target sequence (P03372 whole entry, looked up, the tested form may be a part): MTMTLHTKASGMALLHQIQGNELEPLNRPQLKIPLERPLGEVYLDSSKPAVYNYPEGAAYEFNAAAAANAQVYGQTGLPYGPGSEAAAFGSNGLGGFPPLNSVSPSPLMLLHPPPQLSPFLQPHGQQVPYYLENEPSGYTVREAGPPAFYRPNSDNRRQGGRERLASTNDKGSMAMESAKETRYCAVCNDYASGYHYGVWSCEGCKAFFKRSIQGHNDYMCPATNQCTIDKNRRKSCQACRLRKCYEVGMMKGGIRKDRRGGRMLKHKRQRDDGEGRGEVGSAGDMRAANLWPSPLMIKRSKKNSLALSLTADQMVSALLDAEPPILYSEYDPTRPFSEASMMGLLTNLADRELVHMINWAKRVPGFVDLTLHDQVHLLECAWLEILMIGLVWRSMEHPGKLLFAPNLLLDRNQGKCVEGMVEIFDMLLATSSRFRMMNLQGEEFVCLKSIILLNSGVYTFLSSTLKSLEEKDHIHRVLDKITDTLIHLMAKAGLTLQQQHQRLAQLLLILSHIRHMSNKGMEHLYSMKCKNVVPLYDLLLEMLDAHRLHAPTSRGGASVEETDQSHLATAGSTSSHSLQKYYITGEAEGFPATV
ERa coact inh: ER-alpha (human) coactivator binding inhibition. P03372. inhibition, % at 25.6 µM. hit rate 1.7% among 86,000. TR-FRET ER-alpha LBD / SRC-1 peptide, estradiol-bound; in the data active = inhibition above about 50%;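 also: 0% = receptor plus peptide control and 100% = peptide only without receptor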
ERb SRC1 inh: ER-beta (human) coactivator binding inhibition. Q92731. TR-FRET ER-beta LBD / SRC1-Cy5 peptide binding; receptor agonist-loaded with 1 µM estradiol. inhibition, % at 25.6 µM. hit rate 1.3% among 86,000. AID 633;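 active = compounds whose percent inhibition of the receptor-coactivator binding signal exceeds about 50% in the single-dose screen, limit read from the data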;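 also: 0% = receptor plus peptide wells without compound and 100% = peptide-only wells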
hDAT+cocaine: changed human dopamine transporter uptake under cocaine IC80. Q01959. LLC-PK1 hDAT cells, [14C]-dopamine uptake with cocaine IC80; actives deviate in either direction. B-score at 10 µM. hit rate 1.3% among 110,000;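 active = Z score or B-score, a plate-position-corrected score, falls beyond the plate's 99.7% confidence bounds, in either direction; inactive = both scores lie inside the 99.7% bounds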;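 also: scored against the spread of the other compound wells on the same plate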
Active calls of the source: *; . = not tested or not shown; + = active, no number; [ ] = remark or other dose. Hits are enriched below; roughly 3.8% of the tested compounds scored in any of these assays.

SMILES | MT1-MMP txn act | ERa SRC1 pot | ERa coact inh | ERb SRC1 inh | hDAT+cocaine
CCC(C)(C)n1nnnc1CN1CCc2ccccc21 | . | 89.0 | -5.2 | -9.8 | -0.153
CCOC(=O)CSc1nc(N)c(C#N)c(-c2cccs2)c1C#N | . | . | . | . | 0.667
Cc1ccc(-c2cc(C(=O)N/N=C\c3cnn(C)c3C)c3ccccc3n2)cc1C | . | . | . | . | -0.328
Cc1ccc2c(c1)c(CC(=O)Nc1ccc(F)cc1)c(C(=O)O)n2C | 1.1 | 107.1 | -6.3 | 2.7 | -0.102
N#Cc1c(-c2ccccc2)cc(-c2ccco2)c(C#N)c1N | . | 98.3 | 80.3* | 56.5* | .
CCOC(=O)Cn1c(CN(Cc2ccccc2)Cc2ccccc2)nc2c1c(=O)n(C)c(=O)n2C | 1.2 | 88.2 | -0.7 | 5.3 | 3.79*
CC(C)=CCC/C(C)=C/CC(C)(C)CNCCN1CCNCC1 | 0.5 | 125.5 | -0.3 | -15.4 | -0.501
CCN(CC)C(=O)c1cc2c(=O)n3cccc(C)c3nc2n1C | 1.1 | 95.6 | 1.9 | -4.5 | 1.79
CC(NS(=O)(=O)c1ccccc1)C(c1cccs1)N1CCN(c2ccccc2)CC1 (stereo not drawn) | 1.3 | 120.0 | -6.1 | -5.8 | 4.82*
O=C(CSc1nnc(-c2ccc(O)cc2)n1Cc1ccco1)c1ccccc1 | . | 88.0 | 13.3 | 7.4 | -1.96
CC(C)=CCC/C(C)=C/CCC(C)NCCN1CCNCC1 (stereo not drawn) | 1.1 | 200.7*[fluorescence artefact?] | 4.7 | -4.6 | -1.54
Cc1cc(C(=O)CSc2nc3ccccc3c(=O)n2C)c(C)n1Cc1ccc2c(c1)OCO2 | 1 | +[fluorescence artefact?] | -23.2 | -7.0 | -1.01
Cc1[nH]nc(SCC(=O)N2CCCCC2)c1[N+](=O)[O-] | . | 690.7*[fluorescence artefact?] | -7.4 | -3.8 | -0.477
COc1cccc(NC(=O)c2nnn(Cc3ccc(Br)cc3F)c2N)c1 | 1.2 | 269.9* | -3.5 | -24.2 | -0.388
Oc1c(Cl)cc(Cl)cc1Sc1cc(Cl)cc(Cl)c1O | 1.1 | 10.1 | 96.8* | 93.0* | -4.27*
O=C(NC1CCCCCC1)c1ccc(S(=O)(=O)NCc2ccco2)cc1 | . | . | . | . | -0.0728
COc1ccc(-n2c(=S)[nH]c3cc(C(=O)NCc4ccco4)ccc3c2=O)cc1OC | 1.2 | 103.1 | -4.9 | -2.2 | -0.0117
CC1Cc2ccccc2N1C(=O)CSc1nc2c(c(=O)n(C)c(=O)n2C)n1Cc1ccc(F)cc1 (stereo not drawn) | 1.2 | 98.0 | 14.3 | 9.5 | -6.93*
O=C(Nc1cccnc1)c1ccc(S(=O)(=O)N2CCCCCC2)cc1 | 0.9 | 20.7 | 51.7*[fluorescence artefact?] | 46.6 | 1.19
CCCCOC(=O)CSc1nc(N)c(C#N)c(-c2ccc(OCC)cc2)c1C#N | 1.1 | 214.8*[fluorescence artefact?] | 51.4*[fluorescence artefact?] | 75.8*[fluorescence artefact?] | -0.788
CCOc1ccc(Cn2nnc(C(=O)NCc3ccc(OC)cc3)c2N)cc1 | 1.1 | 227.7* | 2.4 | 6.7 | -0.288
CC1(c2nnc(Cc3ccccc3)o2)CC(c2cccc(Cl)c2)=NO1 (stereo not drawn) | . | . | . | . | 0.449
CSc1cccc(NC(=O)CN(c2ccccc2)S(=O)(=O)N(C)C)c1 | 1.1 | 61.5 | 50.1* | 37.1 | -0.307
N#Cc1sc2nc(-c3ccccc3)cc(-c3ccco3)c2c1N | 1.1 | 13.9 | 88.5*[fluorescence artefact?] | 76.2*[fluorescence artefact?] | -0.674
CCOC(=O)CSc1nc(N)c(C#N)c(-c2ccc(OC)cc2)c1C#N | 1.1 | 258.5*[fluorescence artefact?] | 14.4 | 35.0 | -1.08
SMILES | MT1-MMP txn act | ERa SRC1 pot | ERa coact inh | ERb SRC1 inh | hDAT+cocaine
Cc1ccccc1NC(=O)c1ccc(CN2CCC(Cc3ccccc3)CC2)cc1 | . | . | . | . | -3.73*
CCCOC(=O)C1=C(C)OC23OC(N)=C(C#N)C12C(=O)c1ccccc13 (stereo not drawn) | 1.1 | 104.4 | -11.1 | -8.7 | -0.507
CCN(CCNC(=O)C1CCN(c2nnc(-n3cccc3)s2)CC1)c1ccccc1 | 1.1 | . | . | . | 0.849
COc1ccc(CC(=O)Nc2ccc(-c3noc(-c4ccccc4OC)n3)cc2)cc1 | 1.1 | 328.3*[fluorescence artefact?] | 31.1 | 15.6 | 0.0132
CC[C@@H]1CC=C[C@H]2[C@H]1C(=O)N(Cc1ccccc1)[C@H]2c1ccc2ccccc2c1 | . | . | . | . | -0.887
COc1ccc(-n2cnnc2SCC(=O)c2cc(C)n(Cc3cccs3)c2C)cc1 | 1.1 | 248.1*[fluorescence artefact?] | 20.7 | 25.3 | -1.17
CCCCCc1cc(=O)oc2c(C(CCN(CC)CC)c3cc(OC)c(OC)c(OC)c3)c(OC)cc(OC)c12 (stereo not drawn) | . | . | . | . | -0.259
Cc1cccn2c(=O)c3cc(C(=O)Nc4ccc(N(C)C)cc4)n(C)c3nc12 | 0.9 | 22.1 | 96.0*[fluorescence artefact?] | 62.4*[fluorescence artefact?] | .
CCOc1ccccc1NC(=O)N1CCCC(c2nc3c(nnn3Cc3ccc(C)cc3)c(=O)[nH]2)C1 (stereo not drawn) | 1.1 | 108.6 | -2.0 | -4.6 | -0.573
COc1ccc(-c2nnc(SCC(=O)c3cccs3)o2)cc1 | 1.7 | 119.7 | 10.2 | 17.6 | -0.652
Cc1nc(SCC(=O)NCc2ccccc2)c2oc3ccccc3c2n1 | 1.1 | +[fluorescence artefact?] | -0.4 | -12.3 | 0.0506
COC(=O)c1ccccc1NC(=O)c1cc2ncc(Br)cn2n1 | 1 | 579.1*[fluorescence artefact?] | 27.0 | 33.1 | -2.35*
CCOC(=O)CC(=O)CSc1nc(N)c(C#N)c(-c2ccc(F)cc2)c1C#N | 1.2 | 107.4 | -2.7 | -8.8 | -0.238
c1ccc(-n2ncc3c(NCc4cccnc4)ncnc32)cc1 | 1.5 | 103.2 | 4.4 | -3.3 | 2.56*
CC1=C(C(=O)c2ccccc2)C(c2cn(-c3ccccc3)nc2-c2ccc(Cl)cc2)NC(=S)N1 (stereo not drawn) | 0.9 | 282.1*[fluorescence artefact?] | -12.3 | -2.7 | 1.95
CCOC(=O)c1[nH]c(CSc2nnc(-c3ccc(OC)cc3)o2)c(C(=O)OCC)c1C | 1.1 | 127.0 | 10.2 | 9.2 | -0.526
COc1ccc(Cn2c3nc4ccccc4nc3c3c(=O)n(Cc4ccco4)c(C)nc32)cc1 | 1 | 137.6 | 74.5* | 59.6*[fluorescence artefact?] | .
COC(=O)[C@@]1(Cc2ccc(OC)cc2)[C@H]2c3cc(C(=O)N(C)C)n(Cc4cc(C)n(C)n4)c3C[C@H]2CN1C(=O)c1ccccc1 | 1.1 | . | . | . | .
COc1ccccc1C1CN(c2ccc(F)cc2F)N=C1c1cccs1 (stereo not drawn) | 1 | 95.2 | -6.2 | -3.5 | -0.93
CCOc1cc(NC(=O)c2cccs2)c(OCC)cc1NC(=O)c1ccco1 | 1.1 | 75.4 | 7.7 | 64.8* | -0.587
CCO[C@H]1OC(C(=O)N2CCN(C)CC2)=C[C@@H](C)[C@@H]1CCCO | . | . | . | . | -0.618
NC(=O)c1sc2nc(-c3ccco3)ccc2c1N | . | . | . | . | -0.15
Cc1cccc2c(Cl)cc(=O)[nH]c12 | 1 | 104.3 | -5.6 | -3.5 | 0.264
O=c1cc(-c2cccc3ccccc23)[nH][nH]1 | 1.1 | 91.3 | 18.5 | 9.2 | 2.36*
CCCCc1ccc(-c2ccc(C)cc2O)nc1 | 0.9 | 203.1*[fluorescence artefact?] | 21.7 | 37.0 | 0.0102
O=C(Nc1ccc2nc(-c3cccs3)[nH]c2c1)c1cccs1 | 1.2 | 88.6 | -3.2 | 20.9 | -0.00358
Cc1cc(=O)oc2c(CN3CCCCC3)c(O)c(Cl)cc12 | 1.1 | 100.6 | -25.0 | -17.4 | 0.0281
CC(=O)Nc1ccc(C(=O)CSc2nnc3scc(-c4ccccc4)n23)cc1 | 1.1 | 232.5*[fluorescence artefact?] | 40.8 | 16.9 | -0.00525
Cc1cc(SCC(=O)c2cc3ccccc3o2)nc2ccccc12 | 1.2 | 228.0*[fluorescence artefact?] | 2.3 | -0.9 | 0.129
CCOC(=O)C1CCCN(C(=O)COc2ccccc2O)C1 (stereo not drawn) | 1.2 | 106.5 | 10.3 | -2.1 | -0.771

Assay outcomes (PubChem)
